IL1B secr inh: inflammasome signaling inhibition, IL-1 beta readout; THP-1 LPS/ATP IL-1B secretion, AlphaLISA, 16 h; hits give low values; activity change, % at 57.5 µM; 4.7% of 360,000 active; in the data active means activity change below about -50%; inconclusive means mostly about -30% to -49%
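THP-1 cells pretreated 1 hr with compounds (up to 57.5 uM final), then stimulated with LPS (250 ng/mL final) plus ATP (1.25 mM final); secreted IL-1B measured by AlphaLISA after 16 hr, decreased signal indicating inhibition.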
HT1080NT lethal: kills 2HG-producing HT-1080-NT fibrosarcoma cells | HT-1080-NT fibrosarcoma viability, CellTiter-Glo ATP luminescence, 48 h | Potency, µM (series often up to 46.1 µM), usual class: cytotoxic | 1.6% of 360,000 active;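 further: NT is the 2HG producing partner of a matched IDH1 knockdown line; nearly all actives have a fitted effect of over 55% in size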
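750 cells/well, RPMI + 5% FBS; 2 h settle, compound pin-transfer, 48 h at 37 degrees C. CellTiter-Glo 10 min RT, luminescence. Normalized to DMSO and media-only wells.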
HT1080 IDH1KD tx: HT-1080 IDH1 knockdown cell toxicity (counter line); AID 686971; HT-1080 IDH1 knockdown viability, ATP luminescence, 48 h; Potency, µM (doses to about 46.1 µM), usual class: cytotoxic; 2% of 360,000 active
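HT-1080-IDH1KD cells (IDH1 knocked down), 750/well in RPMI with 5% FBS, treated with compound 48 h at 37 degrees C. Viability by CellTiter-Glo luminescence, normalised to DMSO and no-cell wells; concentration-response curves classed.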
TDP1 cell CPT: growth inhibition of DT40 Tdp1-/-;hTDP1 cells with camptothecin (screen for TDP1 inhibitors) | chicken DT40 Tdp1-/-;hTDP1 cells + 20 nM CPT, ATP luminescence, 48 h | 12% of 420,000 active | Potency, µM (doses to about 46.2 µM), usual class: inhibitors | AID 686979; further: nearly all actives have a fitted effect of over 55% in size
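Chicken DT40 Tdp1-/- cells complemented with human TDP1, 400 cells/well, exposed to compounds plus 20 nM camptothecin for at least 48 h at 37 C; viability read as ATP content by CellTiter-Glo luminescence.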
DT40 TDP1 no CPT: qHTS for Inhibitors of human tyrosyl-DNA phosphodiesterase 1 (TDP1): qHTS in cells in absence of CPT | DT40 Tdp1-/- hTDP1 cells, no CPT, ATP luminescence, 48 h | Potency, µM (highest dose often 46.2 µM), most hits filed as inhibitors | AID 686978, 2013 | 15% of 420,000 active; further: nearly all actives have a fitted effect of over 55% in size
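Readout: luminescence from CellTiter-Glo after 30 min in the dark at RT. Cells: DT40 Tdp1-/- with stable hTDP1, 400/well. Exposure: compounds alone, ≥48 hr, 37 °C.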
Numbers stand for hits; ! = not active in a repeat; [ ] = another dose, or the depositor's remark. Only some compounds are listed: those with a hit (about 19% of all), similar ones and a draw of the others. Unless noted, the call rests on the fitted dose curve; in most records, active means well fitted curve in the direction sought with a large enough effect; inconclusive means small, poorly fitted or top-dose-only effect, or another doubt; inactive means no such curve, though single readings can be large; an effect the other way counts as inactive or inconclusive.

`CCc1ccc(CN(C)C(=O)c2cc(COc3cncc(Cl)c3)on2)cc1` gave IL1B secr inh inactive, HT1080NT lethal inactive, HT1080 IDH1KD tx inconclusive, TDP1 cell CPT inconclusive and DT40 TDP1 no CPT inconclusive.
Screening Cc1cc(NC(=O)/C=C/c2cccc(Cl)c2)n(-c2nc3ccccc3[nH]2)n1 returned IL1B secr inh inactive, HT1080NT lethal inactive, HT1080 IDH1KD tx inactive, TDP1 cell CPT inactive and DT40 TDP1 no CPT 11.6µM.
O=S(=O)(Nc1cccc(Cl)c1)c1ccc2oc(=S)[nH]c2c1 was read as IL1B secr inh inactive, HT1080NT lethal inactive, HT1080 IDH1KD tx inactive, TDP1 cell CPT inactive and DT40 TDP1 no CPT inactive.
For CCCCn1cc(S(=O)(=O)c2ccc(OC)cc2)c(=O)c2cc(F)c(N3CCCC3)cc21 the results were TDP1 cell CPT 12µM and DT40 TDP1 no CPT 10µM.
CC1(C)CC2CC(C)(CN2C(=O)COC(=O)c2ccc(Cl)cc2N)C1 (configuration not stated) was read as IL1B secr inh inactive, HT1080NT lethal inactive, HT1080 IDH1KD tx inactive, TDP1 cell CPT inactive and DT40 TDP1 no CPT 23.1µM.
For COc1cc2c(cc1OC)CN(CC(=O)Nc1ccc(F)cc1)C(C(=O)O)C2 (configuration not stated) the results were IL1B secr inh inactive, HT1080NT lethal inactive, HT1080 IDH1KD tx inactive, TDP1 cell CPT inactive and DT40 TDP1 no CPT inactive.
`Cc1ccccc1C(=O)Nc1ccc(C(=O)N/N=C/c2ccc(F)cc2)cc1` gave IL1B secr inh inactive, HT1080NT lethal inactive, HT1080 IDH1KD tx inactive, TDP1 cell CPT inactive and DT40 TDP1 no CPT inconclusive.
`O=C(/C=C/NNC(=O)c1ccc(Cl)cc1)c1ccccc1` gave IL1B secr inh inactive, HT1080NT lethal inconclusive, HT1080 IDH1KD tx inconclusive, TDP1 cell CPT inconclusive and DT40 TDP1 no CPT inconclusive.
For CCC1/C(=N\O)CC(c2ccco2)NC1c1ccco1 (configuration not stated) the results were IL1B secr inh inactive, HT1080NT lethal inactive, HT1080 IDH1KD tx inactive, TDP1 cell CPT inactive and DT40 TDP1 no CPT inactive.
CCCN(CC(=O)Nc1ccccc1OC)C(=O)CSc1nc(C)cc(C)n1 was read as IL1B secr inh inactive, HT1080NT lethal inactive, HT1080 IDH1KD tx inactive, TDP1 cell CPT inconclusive and DT40 TDP1 no CPT inconclusive.
For COc1ccc(CN2CC(=O)N3[C@H]4c5ccc(OC)cc5OC[C@@H]4[C@H](c4ccccc4)[C@]3(C)C2=O)cc1 the results were IL1B secr inh inactive, HT1080NT lethal inactive, HT1080 IDH1KD tx inactive, TDP1 cell CPT inconclusive and DT40 TDP1 no CPT 18.4µM.
For COc1cccc(CNc2cccc3cccnc23)c1O the results were IL1B secr inh inactive, HT1080NT lethal inactive, HT1080 IDH1KD tx inconclusive, TDP1 cell CPT inconclusive and DT40 TDP1 no CPT inconclusive.
Screening CCOc1ccc(CCNC(=O)Cn2ccc3cc(S(=O)(=O)N4CCCC4)ccc32)cc1 returned IL1B secr inh inactive, HT1080NT lethal inactive, HT1080 IDH1KD tx inactive, TDP1 cell CPT inconclusive and DT40 TDP1 no CPT inconclusive.
For COC(=O)c1cccnc1N1CCN(c2ccccc2F)CC1 the results were IL1B secr inh inactive, HT1080NT lethal inactive, HT1080 IDH1KD tx inactive, TDP1 cell CPT inactive and DT40 TDP1 no CPT inactive.
NC(N)=Nc1nc2ccc([N+](=O)[O-])cc2[nH]1 was read as IL1B secr inh inconclusive, HT1080NT lethal inactive, HT1080 IDH1KD tx inactive, TDP1 cell CPT inactive and DT40 TDP1 no CPT 29.1µM.
Screening CCCCC(C(=O)N/N=C/c1ccccn1)C(=O)N/N=C/c1ccccn1 returned HT1080NT lethal inactive, HT1080 IDH1KD tx inactive, TDP1 cell CPT inactive and DT40 TDP1 no CPT inactive.
For COc1ccc(-c2ccnc(-c3ccncc3)n2)cc1 the results were IL1B secr inh inactive, HT1080NT lethal inactive, HT1080 IDH1KD tx inactive, TDP1 cell CPT inconclusive and DT40 TDP1 no CPT 16µM.
CCCCC(=O)OC1CCC2C3CCc4cc(O)ccc4C3CCC12C (configuration not stated) was read as IL1B secr inh inactive, HT1080NT lethal inconclusive, HT1080 IDH1KD tx inconclusive, TDP1 cell CPT inconclusive and DT40 TDP1 no CPT 18µM.
CN(C)S(=O)(=O)c1cccc(C(=O)NCC(C)(C)CNC(=O)c2cccc(S(=O)(=O)N(C)C)c2)c1 was read as IL1B secr inh inactive, HT1080NT lethal inactive, HT1080 IDH1KD tx inactive, TDP1 cell CPT inactive and DT40 TDP1 no CPT inconclusive.
Screening O=C(Nc1ccc(N2CCCC2)cc1)c1cc([N+](=O)[O-])ccc1N1CCOCC1 returned IL1B secr inh inactive, HT1080NT lethal inactive, HT1080 IDH1KD tx inconclusive, TDP1 cell CPT inconclusive and DT40 TDP1 no CPT 23µM.
Cc1ccc(CNc2nc3cc(-c4ccccc4)sc3c(=O)n2C)c(C)c1 was read as IL1B secr inh inactive, HT1080NT lethal inactive, HT1080 IDH1KD tx inactive, TDP1 cell CPT 16.4µM and DT40 TDP1 no CPT inactive.
For COCCCN1C(=O)C(CC(=O)NCCCN(C)C)CC(C(=O)N2CCCCCC2)=C1C (configuration not stated) the results were IL1B secr inh inactive, HT1080NT lethal inactive, HT1080 IDH1KD tx inactive, TDP1 cell CPT inactive and DT40 TDP1 no CPT inactive.
C#CCn1cc(C=C2C(=O)c3ccccc3C2=O)c2ccccc21 was read as IL1B secr inh inactive, HT1080NT lethal inactive, HT1080 IDH1KD tx inactive, TDP1 cell CPT 23µM and DT40 TDP1 no CPT 21µM.
`CC(=O)Nc1ccc(NC2=Nc3ccccc3N3C2=Nc2c(c(C)nn2-c2ccccc2)C3c2ccccc2)cc1` (configuration not stated) gave IL1B secr inh inactive, HT1080NT lethal inactive, HT1080 IDH1KD tx inactive, TDP1 cell CPT 2.59µM and DT40 TDP1 no CPT 2.31µM.
`O=C(Nc1ccc2c(c1)OCCO2)C1CC(O)CN1C(=O)Nc1ccccc1` (configuration not stated) gave IL1B secr inh inactive, HT1080NT lethal inactive, HT1080 IDH1KD tx inactive, TDP1 cell CPT inactive and DT40 TDP1 no CPT inconclusive.
COc1ccccc1OCC(=O)N(Cc1nnc(-c2ccccc2Cl)o1)C1CC1 was read as IL1B secr inh inactive, HT1080NT lethal inactive, HT1080 IDH1KD tx inactive, TDP1 cell CPT inconclusive and DT40 TDP1 no CPT inconclusive.
For COC(=O)C1N[C@@H]([C@@H](NC(=O)COc2ccccc2)C(=O)NCc2ccccc2)SC1(C)C (some centres not stated) the results were IL1B secr inh inactive, HT1080NT lethal inactive, HT1080 IDH1KD tx inactive, TDP1 cell CPT inconclusive and DT40 TDP1 no CPT 20µM!.
Cc1ccc(Nc2nnc(SCC(=O)Nc3cccc(S(=O)(=O)NC4=NCCCCC4)c3)s2)c(C)c1 was read as IL1B secr inh inconclusive, HT1080NT lethal inactive, HT1080 IDH1KD tx inactive, TDP1 cell CPT inconclusive and DT40 TDP1 no CPT 26µM.
For CC1(C(=O)Nc2ccc(Cl)c(Cl)c2)CCN1C(=O)CC1CCCC1 (configuration not stated) the results were IL1B secr inh inactive, HT1080NT lethal inactive, HT1080 IDH1KD tx inactive, TDP1 cell CPT 25.9µM and DT40 TDP1 no CPT inconclusive.
Oc1ccc(NCc2cccc(OCc3ccc(F)cc3)c2)cc1 was read as IL1B secr inh inactive, HT1080NT lethal inconclusive, HT1080 IDH1KD tx inactive, TDP1 cell CPT 23.1µM and DT40 TDP1 no CPT 18.4µM.
CCc1c(C)sc2c1CCN(C(=O)Nc1ccccc1C(F)(F)F)C2c1ccccc1 (configuration not stated) was read as TDP1 cell CPT inconclusive and DT40 TDP1 no CPT 7.31µM.
Screening O=C(C[C@@H]1C/C=C\CCCC(=O)OC[C@@H]2CCCN2C1=O)N[C@H](CO)Cc1ccccc1 returned IL1B secr inh inactive, HT1080NT lethal inactive, HT1080 IDH1KD tx inactive, TDP1 cell CPT inactive and DT40 TDP1 no CPT inactive.

Screening data from PubChem.
